Measurements as given in PubChem BioAssay AID1508623 (National Center for Advancing Translational Sciences (NCATS), 2021).
The campaign covered roughly 48,000 compounds. About 450 (0.94%) were called active. About 19% were inconclusive and are not listed. Calls follow the shape of the dose curve; as a rule, active = well fitted inhibition curve with a large enough effect; inconclusive = small, poorly fitted or top-dose-only effect; inactive = no such curve, though single readings can be large or run the other way. The full list was thinned out, with actives kept by preference.

Experiment: Primary qHTS for Identification of Small Molecule Inhibitors of Huntingtin Promoter Activity; also: nearly all actives have a fitted effect of over 50% in size
Settings: HEK293 HTT promoter firefly luciferase reporter (activity 0% = vehicle and -100% = no light), 24 h; series mostly up to 57.5 µM; activity change, negative = inhibition: at the top concentration
Text: Assay Provider: Russell L. Margolis M.D.
Department Neurology, Johns Hopkins University School of Medicine, Baltimore, MD
Huntington's Disease (HD) is a neurodegenerative disorder caused by a CAG repeat expansion in exon 1 of huntingtin (HTT). While there are currently no disease-modifying treatments for HD, recent efforts have focused on development of nucleotide-based therapeutics to lower HTT expression. As an alternative to siRNA or oligonucleotide methods, we hypothesized that suppression of HTT expression might be accomplished by small molecules that either (1) directly decrease HTT expression by suppressing HTT promoter activity or (2) indirectly decrease HTT expression by increasing the promoter activity of HTT-AS, the gene antisense to HTT that appears to inhibit expression of HTT.
We developed and employed a high throughput screen for modifiers of HTT and HTT-AS promoter activity using luminescent reporter HEK293 cells; of the 52,041 compounds tested, we identified 898 replicable hits. We used a rigorous stepwise approach to assess compound toxicity and the capacity of the compounds to specifically lower huntingtin protein in 5 different cell lines, including HEK293 cells, HD lymphoblastoid cells, mouse primary neurons, HD iPSCs differentiated into cortical-like neurons, and HD hESCs. We found no compounds which were able to lower huntingtin without lowering cell viability in all assays, though the potential efficacy of a few compounds at non-toxic doses could not be excluded.
SEQUENCE No. (1, 2, 3, etc.); […] (e.g., Cells, Incubation, Reagent, etc.); VALUE and DESCRIPTION.
1; Reagent; 4 uL; 2,500 Hek293 luciferase reporter cells per wells
3; Compound; 23 nL; Control inhibitor / compound library
5; Reagent; 2.5 uL; Firefly Luc reagent; Dual-Glo Luciferase Reporter Assay System (Promega)
6; Time; 10 min; room temperature incubation
7; Detection; Luminescence; FLuc
NOTES (numbers refer to sequence above)
1; High-throughput screening, measuring luminescence from a Hek293 luciferase reporter, was performed in 1,536 well white-walled tissue-culture treated plates. 2,500 cells were plated in 4 µL of Opti-MEM per well using a Multidrop Combi Reagent Dispenser (ThermoFisher).
2; Assay plates were cultured for 24 hours.
3; Control inhibitor (PTC124; final concentration of 50 uM) and compound library (at final concentrations of 460 nM - 57.5 uM) were added to the assay plate using the Kalypsis Pintool Robotic System equipped with 1536 pinheads.
4; Cells were then incubated for 24 hours at 37 degrees C prior to luminescence measurements.
5; In all cases, luminescence was measured using the Dual-Glo Luciferase Reporter Assay System (Promega) following the manufacturer's instructions.
6; Room temperature incubation.
7; Luminescence signal was obtained using the PerkinElmer ViewLux plate reader. Results were normalized to vehicle control (0% activity) and zero RLU (-100% activity).
Potency is read from the fitted curve at half-maximal effect.

Compound	activity change, negative = inhibition	Potency
COc1ccc(C(=O)NCC(c2ccc(N(C)C)cc2)N2CCc3ccccc32)c(OC)c1 (configuration not stated)	-17.2% (inactive)	
Cc1ccc(-n2ncc3c(N4CCC(C(N)=O)CC4)ncnc32)cc1		0.316 µM (active)
Cc1ccc2nc(CNC(=O)c3ccccc3)[nH]c2c1	0% (inactive)	
COCCCNC(=O)CN1C(=O)CSc2ccc(S(=O)(=O)N3CCOCC3)cc21	-9.25% (inactive)	
CCCCCn1c(=O)[nH]c2cc(C(=O)Nc3cc(C)cc(C)c3)ccc2c1=O	-2.81% (inactive)	
Cc1ccc(Cl)cc1N1CCN(S(=O)(=O)c2cc3[nH]c(=O)c(=O)[nH]c3cc2C)CC1	-8.72% (inactive)	
CCc1ccccc1NC(=O)c1ccc2nc(CCc3ccccc3)oc2c1	0% (inactive)	
CC(=O)c1sc(N2C(=O)c3oc4ccccc4c(=O)c3C2c2ccc(C)cc2)nc1C (configuration not stated)	-13.5% [at 11.5 µM] (inactive)	
CCOC(=O)c1oc2ccc(S(=O)(=O)n3nc(-c4ccccc4OC)cc3N)cc2c1C		12.6 µM (active)
CCn1cc(C(=O)NCCc2ccccc2)c(=O)c2cc(S(=O)(=O)N3CCCCCC3)ccc21	-17.5% (inactive)	
Cc1ccc(-c2nn(CCC(=O)Nc3ccc(Cl)c(Cl)c3)c(=O)c3ccccc23)cc1	-9.37% (inactive)	
O=c1n(Cc2cccc(C(F)(F)F)c2)c2ccccc2c2nc(-c3ccccc3)nn12	-9.87% (inactive)	
CCN(CCCNC(=O)c1cc2c(=O)n(CC)c3ccccc3c2s1)Cc1ccccc1	3.33% (inactive)	
COc1ccc(S(=O)(=O)N2CCCCC2)cc1C(=O)NC1CCS(=O)(=O)C1 (configuration not stated)	-15.4% (inactive)	
CCOc1ccccc1N(CC)C(=O)Nc1cn(C)c(=O)c2ccccc12	-16.3% (inactive)	
Cc1ccc2nc(COc3cccc(NC(=O)c4cccc(Cl)c4)c3)cc(=O)n2c1	-0.53% (inactive)	
COc1ccc(OC)c(NC(=O)CSc2nc3ccccc3nc2N2CCCCC2)c1	-30% (inactive)	
CCCNC(=O)c1ccc2c(c1)ncn2-c1ccc(C)cc1C	-9.41% (inactive)	
Cc1ccc(Cl)cc1N(C)C(=O)Cn1nc(Cc2cccnc2)c2ccccc2c1=O	-22% (inactive)	
Cc1ccc(CCNC(=O)c2ccc(CS(=O)(=O)Cc3cccc(C)c3)o2)cc1	-25.6% (inactive)	
CCOC(=O)c1c(C)oc2nc(C)nc(Nc3ccc(CC)cc3)c12	-7.44% (inactive)	
CC(C)c1ccc(NC(=O)C2CCN(c3nc(-c4ccc(C(C)C)cc4)no3)CC2)cc1		0.0891 µM (active)
CSc1nc(-c2ccc(F)cc2)nc2c1Cc1c(CO)cnc(C)c1O2	-12.1% (inactive)	
Cc1cc(O)c(C(c2ccccc2)N2CCN(c3ccccc3F)CC2)c(=O)n1Cc1ccco1 (configuration not stated)	-5.4% (inactive)	
Cn1c(SCC(=O)N2CCCc3ccccc32)ncc(C(=O)Nc2ccc(F)cc2)c1=O	-4.61% (inactive)	

Compound	activity change, negative = inhibition	Potency
CCOc1ccc2nc(N3CCC(C(=O)Nc4cc(C)ccc4C)CC3)sc2c1	45.7% (inactive)	
COc1ccc(NC(=O)c2ccc3nc(CCc4ccccc4)oc3c2)c(OC)c1	36.9% (inactive)	
O=C(O)c1ccc(Cn2c(SCc3ccc(F)cc3)nc3ccncc32)cc1	4.54% (inactive)	
O=C(c1ccc(Cl)cc1)n1nc(-c2cccnc2)nc1NCc1ccc(F)cc1	-12.9% (inactive)	
O=C(CCCn1c(=O)c2cccn2c2cccnc21)NCc1ccc(F)cc1	8.1% (inactive)	
O=C(Cn1cnc2c(oc3ccccc32)c1=O)Nc1ccc(OC(F)(F)F)cc1	0.986% (inactive)	
Cc1ccc(-n2cnc3cc(C(=O)NCCC4=CCCCC4)ccc32)cc1Cl	-5.68% (inactive)	
Cc1ccc(NC(=O)CSc2nc3c([nH]c4ccccc43)c(=O)n2-c2ccccc2)c(C)c1	-11.7% (inactive)	
COc1ccc(S(=O)(=O)NCc2cccn2Cc2cccc(C)c2)cc1	0% (inactive)	
O=C(c1ccc2c(c1)N(Cc1ccccc1)C(=O)c1ccccc1S2(=O)=O)N1CCCC1	-7.16% (inactive)	
CN1C(=O)C[C@H](C(=O)N[C@@H](Cc2cnc[nH]2)C(=O)N2CCC[C@@H]2C(N)=O)NC1=O	9.02% (inactive)	
CCN(CCCNC(=O)Cn1ncc2c([nH]c3ccccc32)c1=O)c1cccc(C)c1	1.31% (inactive)	
Cc1oc(-c2ccccc2F)nc1CN1CCC(C(=O)NCCc2ccc(Cl)cc2)CC1	-11.4% (inactive)	
CCN(CC)c1ccc(NC(=O)CN2CCN(CC(=O)Nc3ccc(Cl)cc3)CC2)cc1	-28.4% (inactive)	
Cc1ccc(Cl)cc1N1CCN(C(=O)CN2C(=O)COc3ccc(S(=O)(=O)N4CCOCC4)cc32)CC1	-16.6% (inactive)	
CCN(C(=O)Cn1c(=O)nc(-c2ccccc2)c2cc(Cl)ccc21)c1cccc(C)c1	-4.22% (inactive)	
CCNC(=O)CC1C(=O)N(c2ccc(F)cc2)C(=O)N1Cc1ccc(C)cc1 (configuration not stated)	-7.1% (inactive)	
N#Cc1ccc(-c2cccs2)nc1SCc1ccc(Br)cc1	12.7% (inactive)	
Cc1ccc(NC(=O)c2cc(S(=O)(=O)NCCC3=CCCCC3)ccc2F)cc1C		28.2 µM (active)
CC1CCN(c2nc3ccc(C(=O)N4CCN(c5ccccc5)CC4)cc3s2)CC1		1.12 µM (active)
Cc1ccc2c(=O)c(C(=O)c3ccc(Cl)cc3)cn(CC(=O)NC3CCCCC3)c2n1	12.6% (inactive)	
CCOc1ccc(OCC)c(Nc2nc3ccccc3n3nnnc23)c1	-15.9% (inactive)	
Cc1c(Cl)cccc1NC(=O)c1noc2c1CCCC2	57.4% (inactive)	
O=C(NCc1ccc(F)cc1)c1ccc2nc(N3CCCCC3)sc2c1		8.91 µM (active)
COc1cccc(C(=O)c2sc3nc(-c4ccccc4)cc(C(F)(F)F)c3c2N)c1	-24.4% (inactive)	

Compound	activity change, negative = inhibition	Potency
CCc1cccc(NC(=O)CN(C)S(=O)(=O)c2ccc3[nH]c4c(c3c2)CCCC4)c1	-24.5% (inactive)	
Cc1cc(-c2ccc(C)c(S(=O)(=O)N3c4ccccc4CC3C)c2)on1 (configuration not stated)		14.1 µM (active)
Cc1cccc(N2CCN(C(=O)COCc3cc(-c4ccc5c(c4)OCO5)on3)CC2)c1C	-5.06% (inactive)	
CC(C)CC(=O)NCC(c1ccc2c(c1)OCO2)N1CCN(c2ccc(F)cc2)CC1 (configuration not stated)	-14.9% (inactive)	
COc1cc(C(=O)NCC(c2ccc(Cl)cc2)N2CCOCC2)cc(OC)c1OC (configuration not stated)	-3.92% (inactive)	
CCOc1cccc(CC(=O)N2CCc3c([nH]c4ccccc34)C2c2ccc(F)cc2)c1OCC (configuration not stated)	-26.1% (inactive)	
Cc1cccc(N2CCN(C(=O)c3ccc(Nc4nc5ccccc5n5nnnc45)cc3)CC2)c1C	16.4% (inactive)	
O=C(COc1ccccc1)NCc1ccc2c(c1)CCN2C(=O)c1ccc(F)cc1	-29.6% (inactive)	
CCN1CCN(c2ncnc3c2cnn3-c2ccc(C)c(C)c2)CC1	-8.96% (inactive)	
Cc1oc2ncnc(N3CCOCC3)c2c1C(=O)NCCc1ccccc1	19.5% (inactive)	
COc1cc(NS(=O)(=O)c2ccc3c(c2)OCC(C(=O)N2CCCC2)O3)cc(OC)c1 (configuration not stated)		14.1 µM (active)
Cc1ccc(NC(=O)c2oc3ccc(S(=O)(=O)N4CCCCC4)cc3c2C)cc1Cl	-15.5% (inactive)	
CC(=O)N1CCCc2cc(S(=O)(=O)Nc3ccc(Cl)cc3F)ccc21	-28.1% (inactive)	
CCOc1ccc(S(=O)(=O)c2cn(Cc3ccc(OC)cc3)c3ccc(F)cc3c2=O)cc1	-19.5% (inactive)	
CCOC(=O)c1c(C)[nH]c(CCC(=O)NCCCN2CCN(c3cccc(Cl)c3)CC2)c1C	-29.4% (inactive)	
COC(=O)c1ccc(OC)c(Cn2c(=O)n(Cc3ccccc3)c(=O)c3c2c2cc(OC)ccc2n3C)c1	-9.45% (inactive)	
CS(=O)(=O)c1ccc(-c2nnc(NC(=O)c3ccc4c(c3)OCCO4)o2)cc1	-5.72% (inactive)	
CCc1nn(CC(=O)N2CCN(c3cccc(C(F)(F)F)c3)CC2)c(=O)c2cc3occc3n12	-13% (inactive)	
CCOC(=O)c1ccc(NC(=O)Cn2c(=O)cc(C)c3c(C)nn(-c4cccc(F)c4)c32)cc1	-8.8% (inactive)	
CCOc1ccc(NC(=O)C(CC(C)C)N2Cc3ccccc3C2=O)cc1 (configuration not stated)	-25.6% (inactive)	
O=C(Nc1cccc(-c2nc3ccccc3o2)c1)c1cccc(Br)c1	-18.9% (inactive)	
Cc1c(C(=O)N(C)C)sc2c1c(=O)n(-c1ccc(F)cc1)c(=O)n2CC(=O)N(C)c1ccccc1	-16.9% (inactive)	
Fc1ccc(C(Nc2ccc(Cl)c(C(F)(F)F)c2)c2nnc(-c3ccccc3)o2)cc1 (configuration not stated)	-35.9% (inactive)	
CSc1ncc(C(=O)NCc2ccccc2Cl)c(C(F)(F)F)n1	-7.35% (inactive)	
CC(=O)c1cccc(Nc2ccc3cc(S(=O)(=O)N4CCC(C)CC4)ccc3n2)c1	-11.7% (inactive)	

Compound	activity change, negative = inhibition	Potency
CC(=O)N1CCCc2cc(S(=O)(=O)N3CCC(C(=O)NC4CCCCC4)CC3)ccc21	-20.4% (inactive)	
Cc1cccc(N2CCN(C(=O)c3oc(=O)c4ccccc4c3-c3ccccc3)CC2)c1C	-9.19% (inactive)	
CCOc1ccc2nc(N3CCCC(C(=O)Nc4cc(C)ccc4C)C3)sc2c1 (configuration not stated)	38.3% (inactive)	
Cc1c(CCNC(=O)c2ccc(C(F)(F)F)cc2)sc2nc(-c3ccc(F)cc3)nn12	4.17% (inactive)	
O=C(c1cccc(Cl)c1)N1CCN(CCc2ccncc2)CC1	-11.7% (inactive)	
Cc1c(C(=O)Nc2cccc(Cl)c2)oc2ccc(S(=O)(=O)N3CCOCC3)cc12	-4.7% (inactive)	
Cc1nc2nc(SCC(=O)NC3CCC(C)CC3)nn2c(C)c1Cc1ccccc1Cl (configuration not stated)	2.74% (inactive)	
CC(C)(C)OC(=O)N1CCC(c2c(C(=O)NCc3ccccn3)cnn2-c2ccc(F)cc2)CC1	-10.4% (inactive)	
COC(=O)CSc1ccc2nnc(CCNS(=O)(=O)c3ccc(C)cc3)n2n1	-0.0981% (inactive)	
Cc1cccc(C(=O)NCCc2nc3ccccc3n2Cc2ccccc2Cl)c1	0.0337% (inactive)	
COc1ccc(CCNC(=O)c2ccc3c(c2)sc2nc(-c4ccc(C)cc4)cn23)cc1OC	0.069% (inactive)	
CC(=O)N1CCCc2cc(S(=O)(=O)N3CCCC(C(=O)N4CCN(c5cccc(Cl)c5)CC4)C3)ccc21 (configuration not stated)		7.08 µM (active)
COc1ccc(-c2cc(-c3nc(-c4cc(OC)c(OC)c(OC)c4)no3)[nH]n2)c(OC)c1	-15.4% (inactive)	
Cc1ccccc1CS(=O)(=O)CC1Nc2ccc(C(=O)NCc3ccc(Cl)cc3)cc2NC1=O (configuration not stated)	-18.8% (inactive)	
CCCCNc1ccc(-c2nc(-c3ccncc3)no2)cc1[N+](=O)[O-]	0.996% (inactive)	
CCc1ccccc1NC(=O)c1ccc2c(c1)CCN2S(C)(=O)=O	-3.42% (inactive)	
Cc1ccc(SCC(=O)Nc2ccc3oc(-c4ccccc4F)nc3c2)cc1	0% (inactive)	
Cc1ccccc1-c1nc(CS(=O)(=O)CC(=O)NC(C)c2ccccc2)c(C)o1 (configuration not stated)	-27.7% (inactive)	
COC(=O)c1ccccc1NC(=O)c1ccc2c(=O)n3c(nc2c1)CCCCC3	10.1% (inactive)	
CCc1nn(CCCC(=O)NC(C)c2ccccc2)c(=O)c2cc3occc3n12 (configuration not stated)	-11% (inactive)	
CCCOc1cccc(C(=O)Nc2cccc(NC(=O)c3ccc(C(C)(C)C)cc3)c2)c1	28.7% (inactive)	
COc1ccc(-c2noc(-c3ccc(N4CCN(c5ccccc5)CC4)c([N+](=O)[O-])c3)n2)cc1OC	-7.68% (inactive)	
